According to PubChem BioAssay:

Experiments:
[1] = system: Botulinum neurotoxin type F light chain protease (Clostridium botulinum); assay: Clostridium botulinum type F light chain protease inhibitors, microsphere substrate cleavage, validation (AID 588459); conditions: multiplex microsphere protease substrate cleavage assay, flow cytometry; at 10 µM; hits give high values
[2] = target: Botulinum neurotoxin type A (Clostridium botulinum) (UniProt P0DPI0); assay: BoNT/A light chain protease inhibitors, biochemical, multiplex microsphere flow cytometry, validation set (AID 588460); conditions: at 10 µM, hits give high values
[3] = target: Lethal factor (Bacillus anthracis) (UniProt P15917); assay: Bacillus anthracis lethal factor inhibition, microsphere flow cytometry protease assay, validation at 10 µM (AID 588461); conditions: multiplex microsphere protease cleavage assay, hits give high values

Measured: inhibition

CCCN(CCC)C(=O)C(CCC(=O)O)NC(=O)c1ccccc1 (configuration not stated)
inactive: [1] 0.5% | [2] -0.3% | [3] 8.6%

Cc1cccc(C)c1NC(=O)C1CCCCN1C (configuration not stated)
inactive: [1] -3.1% | [2] -0.1% | [3] -7.9%

CC(=O)Nc1nc(CCC(C)C)cc2c1c(=O)oc1ccccc12
inactive: [1] 1.3% | [2] -0.1% | [3] -9.4%

CC[N+](C)(CC)CCOC(=O)C(O)(c1ccccc1)C1CCCCC1 (configuration not stated)
inactive: [1] 4.8% | [2] 1.4% | [3] -1.1%

CC(C)C(=O)Nc1c(O)c2ccccc2[nH]c1=O
inactive: [1] 3.5% | [2] -0.8% | [3] 1.1%

Cc1ccc(N2C(=O)c3ccccc3C2=O)cc1C
inactive: [1] -0.3% | [2] 0.5% | [3] -0.8%

N/C(=N/OS(=O)(=O)c1ccc([N+](=O)[O-])cc1)c1ccncc1
inactive: [1] 2.2% | [2] 0.3% | [3] 1%

Cc1cc(C)cc(Nc2nc3c([nH]2)c(=O)n(C)c(=O)n3C)c1
inactive: [1] -0.8% | [2] 0.5% | [3] 4.9%

COc1ccc(-c2noc(CCc3ccccc3)n2)cc1
inactive: [1] -8.8% | [2] -1.1% | [3] -11%

CN1CCCN(C(c2ccccc2)c2ccc(Cl)cc2)CC1 (configuration not stated)
inactive: [1] 3.2% | [2] -1.8% | [3] -8.8%

CC(=O)OCC(OC(C)=O)C(OC(C)=O)C(OC(C)=O)C(=O)Nc1cccc(C)c1 (configuration not stated)
inactive: [1] 3.7% | [2] 1.2% | [3] 3.1%

COc1ccc(CC(=O)Nc2cccc(C(=O)Nc3ccccc3C(=O)O)c2)cc1OC
inactive: [1] -5.3% | [2] -3.3% | [3] 1.8%

Nc1nnc(-c2cccc(Cl)c2Cl)c(N)n1
inactive: [1] 1.3% | [2] 0.8% | [3] -5.9%

CCOC(=O)c1cc2cc3ccccc3cc2[nH]1
inactive: [1] 3.4% | [2] -0.1% | [3] 5.8%

O=C(CN1C(=O)c2ccccc2C1=O)Nc1cccc([N+](=O)[O-])c1
inactive: [1] -5.7% | [2] -0.9% | [3] -2%

CCOC(=O)c1cnc2ccccc2c1NCCO
inactive: [1] -1.1% | [2] 0% | [3] 5.8%

CCCCC[C@H](O)/C=C/[C@@H]1[C@@H](C/C=C\CCCC(=O)O)[C@@H](O)C[C@H]1O
inactive: [1] -2.4% | [2] -1.9% | [3] -1.1%

COc1ccc2cc(CCC(C)=O)ccc2c1
inactive: [1] -2.3% | [2] 0.4% | [3] 6.3%

COc1cc2c3c(c1)C(C)CC(C)(C)N3C(=O)C2=O (configuration not stated)
inactive: [1] -6.7% | [2] -1.3% | [3] -5.6%

CC(C)COC(=O)C1C(=O)CC(C)(O)C(C(=O)OCC(C)C)C1c1cccnc1 (configuration not stated)
inactive: [1] 2.5% | [2] 0.6% | [3] 3.5%

Cc1cc(-c2nn(-c3ccccc3F)cc2CN2CCC(O)CC2)c(C)s1
inactive: [1] -1.7% | [2] 0.2% | [3] -1.4%

CN(C)c1ccc(C(CN)c2c[nH]c3ccccc23)cc1 (configuration not stated)
inactive: [1] -5.8% | [2] -1.5% | [3] -3.4%

CC1(C)CC(=O)c2cc(O)ccc2O1
inactive: [1] 2% | [2] 0.1% | [3] -2.1%

COc1ccc2oc(=O)c(C(=O)N3CCN(c4ccccc4)CC3)cc2c1
inactive: [1] -1% | [2] 0.2% | [3] 1.6%

CC(=O)O[C@H]1C[C@@]2(C)[C@@H](C[C@@H](O)[C@H]3[C@@]4(C)CC[C@@H](O)[C@@H](C)C4CC[C@@]32C)/C1=C(\CCC=C(C)C)C(=O)O (some centres not stated)
inactive: [1] -2.5% | [2] -0.2% | [3] 1.4%

O=C(CCCN1CCC(O)(c2ccc(Cl)cc2)CC1)c1ccc(F)cc1
inactive: [1] -3.5% | [2] 1.1% | [3] 3.7%

CS(=O)(=O)Nc1cccc(C(=O)CC2(O)C(=O)Nc3ccc(Br)cc32)c1 (configuration not stated)
inactive: [1] 3.1% | [2] 1.3% | [3] 6.6%

OCCN(CCO)c1ccc2ccccc2c1
inactive: [1] -1.3% | [2] -1.2% | [3] -6.6%

O=Cc1ccc(O)c(O)c1
inactive: [1] -2% | [2] -1.1% | [3] -1%
